From PubChem BioAssay (NCATS) come the findings set out here.

Structures are written as SMILES. Values without a mark were called inactive. Results filed as inconclusive are left out. Active and inactive are the calls of the source. Unless noted, calls come from the whole dose curve; as a rule, active = well fitted curve in the direction sought with a large enough effect; inconclusive = small, poorly fitted or top-dose-only effect, or another doubt; inactive = no such curve, though single readings can be large; an effect the other way counts as inactive or inconclusive.

The target of assay [1] is Lysosomal acid glucosylceramidase (Homo sapiens) (UniProt P04062). In words: Glucocerebrosidase-p2 (AID 348; in the data active = potency below about 10 µM; note: potency is the fitted concentration of half-maximal effect). The settings on record: purified GBA, blue fluorogenic substrate, 40 min. The essentials: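 Compounds titrated from 0.6 nM upwards against 0.2 nM enzyme in pH 5.9 citric acid/KH2PO4, taurocholate, tween-20; blue fluorogenic substrate 80 uM, 40 min room temperature, stopped and read Ex 365/Em 440 for AC50.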
Chain of Lysosomal acid glucosylceramidase (Homo sapiens) (P04062 whole entry, looked up): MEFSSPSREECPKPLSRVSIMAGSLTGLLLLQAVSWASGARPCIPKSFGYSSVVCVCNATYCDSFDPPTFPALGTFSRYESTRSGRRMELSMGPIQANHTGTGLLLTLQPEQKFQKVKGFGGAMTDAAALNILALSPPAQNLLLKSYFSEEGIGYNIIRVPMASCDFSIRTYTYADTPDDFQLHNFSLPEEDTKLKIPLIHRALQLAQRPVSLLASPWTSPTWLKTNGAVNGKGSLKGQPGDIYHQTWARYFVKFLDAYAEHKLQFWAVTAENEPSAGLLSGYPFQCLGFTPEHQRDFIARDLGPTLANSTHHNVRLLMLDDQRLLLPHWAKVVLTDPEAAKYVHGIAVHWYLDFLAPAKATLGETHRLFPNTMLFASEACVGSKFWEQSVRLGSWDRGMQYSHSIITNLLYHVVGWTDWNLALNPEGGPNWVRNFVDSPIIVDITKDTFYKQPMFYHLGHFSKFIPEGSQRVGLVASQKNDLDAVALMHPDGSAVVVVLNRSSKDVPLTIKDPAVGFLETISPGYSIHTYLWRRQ

Assay [2] in a line: AP1 Signaling Pathway (AID 357; active = well fitted curve in either direction with a large enough effect, not every such curve was filed as active; note: % is set by controls: 0 for no effect and ±100 for the full control effect). To be noted: ME-180 AP-1-bla reporter, EGF-induced, beta-lactamase ratio, 5 h; at 7.69 µM (top of the series) unless noted. In short, it runs like this: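 In this screen, ME-180 cells in Opti-MEM with 0.5% dialyzed FBS received EC50 EGF and compound titrations for 5 h. AP-1 reporter beta-lactamase was detected via CCF4 ratio, giving AC50 for positive and negative modulators.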

For assay [3], the target named is Cytochrome P450 1A2 (Homo sapiens) (UniProt P05177). Briefly: p450-cyp1a2 (AID 410; calls by dose curve; note: potency is the fitted concentration of half-maximal effect). The settings on record: recombinant CYP1A2, luciferin-ME demethylation, luminescence; series mostly up to 57 µM. In short, it runs like this: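 Inhibition was calculated relative to 57 uM furafylline (full inhibition). The reaction used human CYP1A2 at 20nM with Luciferin-ME at its Km, 100uM, driven by an NADPH-regenerating system for 60 min at room temperature.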
Chain of Cytochrome P450 1A2 (Homo sapiens) (P05177 whole entry, looked up): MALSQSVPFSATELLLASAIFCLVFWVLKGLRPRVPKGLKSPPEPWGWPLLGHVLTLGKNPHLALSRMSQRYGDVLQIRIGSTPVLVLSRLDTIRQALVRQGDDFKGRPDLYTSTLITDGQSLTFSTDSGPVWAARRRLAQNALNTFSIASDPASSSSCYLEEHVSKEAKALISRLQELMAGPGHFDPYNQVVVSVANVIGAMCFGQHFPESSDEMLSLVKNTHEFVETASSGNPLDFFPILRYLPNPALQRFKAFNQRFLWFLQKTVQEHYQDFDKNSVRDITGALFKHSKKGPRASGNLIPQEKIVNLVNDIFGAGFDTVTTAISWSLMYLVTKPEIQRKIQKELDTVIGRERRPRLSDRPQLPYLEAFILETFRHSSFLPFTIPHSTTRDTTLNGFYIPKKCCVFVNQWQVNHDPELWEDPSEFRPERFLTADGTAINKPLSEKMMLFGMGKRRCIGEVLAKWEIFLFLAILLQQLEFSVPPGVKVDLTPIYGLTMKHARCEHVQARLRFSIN

A short description of assay [4]: NFAT Signaling Pathway (AID 444; active = well fitted curve in either direction with a large enough effect, not every such curve was filed as active;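 note: carbachol stimulus at about its EC50 of 1 µM final; % is set by controls: 0 for no effect and ±100 for the full control effect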). The settings on record: Jurkat NFAT-bla M1, carbachol, beta-lactamase ratio, 5 h; at 7.69 µM (top of the series) unless noted. The essentials: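 Read-out: CCF4 FRET ratio (460 nm/530 nm) after 1 h RT dye loading, used for %activity and AC50 from titration series. Cells: Jurkat NFAT-β-lactamase/M1 line, treated with compound plus 1 uM carbachol for 5 h, 37 °C.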

Assay [5] deals with Glucocorticoid receptor (Homo sapiens) (UniProt P04150). Briefly: GR-GFP Redistribution (AID 450;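 active = compounds whose dose series gives a full or clear partial fitted curve of increased nuclear translocation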; note: potency is the fitted concentration of half-maximal effect). To be noted: U2OS GR-GFP nuclear translocation, laser cytometry, 2 h.
Chain of Glucocorticoid receptor (Homo sapiens) (P04150 whole entry, looked up, the tested form may be a part): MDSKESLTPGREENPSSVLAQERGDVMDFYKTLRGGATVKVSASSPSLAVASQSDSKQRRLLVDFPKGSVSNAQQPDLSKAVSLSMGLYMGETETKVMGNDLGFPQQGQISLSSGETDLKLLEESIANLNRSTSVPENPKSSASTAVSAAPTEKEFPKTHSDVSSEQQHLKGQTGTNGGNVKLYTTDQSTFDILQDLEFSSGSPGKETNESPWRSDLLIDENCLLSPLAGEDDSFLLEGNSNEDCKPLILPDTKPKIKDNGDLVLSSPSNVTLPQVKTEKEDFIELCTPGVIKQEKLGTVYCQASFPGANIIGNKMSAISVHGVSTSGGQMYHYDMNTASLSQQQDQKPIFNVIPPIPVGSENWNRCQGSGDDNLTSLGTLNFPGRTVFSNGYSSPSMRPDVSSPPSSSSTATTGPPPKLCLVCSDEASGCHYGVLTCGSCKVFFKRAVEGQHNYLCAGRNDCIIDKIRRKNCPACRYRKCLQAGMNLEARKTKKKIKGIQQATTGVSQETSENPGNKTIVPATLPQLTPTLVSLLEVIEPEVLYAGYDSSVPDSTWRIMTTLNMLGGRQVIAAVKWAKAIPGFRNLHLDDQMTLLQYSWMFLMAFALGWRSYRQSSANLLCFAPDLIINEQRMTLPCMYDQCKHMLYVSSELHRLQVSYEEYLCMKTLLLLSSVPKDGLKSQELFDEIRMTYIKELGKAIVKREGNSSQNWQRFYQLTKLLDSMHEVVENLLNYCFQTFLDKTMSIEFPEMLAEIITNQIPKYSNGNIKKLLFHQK
Assay [6] shares this target. Briefly: GR-EFC Redistribution (AID 451; calls by dose curve; note: potency is the fitted concentration of half-maximal effect). The settings on record: CHO-K1 GR-EFC translocation, beta-gal luminescence, 2 h. In short, it runs like this: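 Translocation of GR-ED fusion to nuclear EA restores b-gal, read by luminescence after 1 h room-temperature detection. Engineered CHO-K1 biosensor cells, 1,000/well, exposed 2 h at 37 C to titrations up to 46 uM final.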

The target of assay [7] is Mitogen-activated protein kinase 10 (Mus musculus) (UniProt Q61831). In words: JNK3 AlphaScreen Assay (AID 530; active = well fitted curve in either direction with a large enough effect, not every such curve was filed as active;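 note: kinase came from lysate of stimulated human HepG2 cells; signal reports phosphorylation of biotinylated GST-cJun 1-79 at Ser73 with 10 µM ATP; % is set by controls: 0 for no effect and ±100 for the full control effect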). To be noted: JNK3 lysate, c-Jun phosphorylation; series mostly up to 57.1 µM. In short, it runs like this:
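Room-temperature AlphaScreen kinase assay; pre-activated HepG2 lysate as JNK3 source, biotin-GST-cJun(1-79) substrate, 10 uM ATP, compound 15 min preincubation.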

Assay [8] addresses 3',5'-cyclic-AMP phosphodiesterase 4B (Homo sapiens) (UniProt Q07343). Briefly: qHTS Assay for Inhibitors of PDE-IV (AID 607; active = well fitted activation curve with a large enough effect in the main read-out, with a control signal flat, not every such curve was filed as active; note: % of control where 0% means no effect). The settings on record: HEK293 ACTOne CNG channel cells, membrane potential fluorescence; series mostly up to 22.9 µM. In short, it runs like this: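 HEK293 ACTOne cells with CNG channel (1000/well), endogenous PDE4; membrane potential dye, compounds up to 22.9 uM final. Fluorescence Ex 535/Em 590; RO 20-1724 (100 uM final) as reference.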
A general note: Quantitative high-throughput screening tests each substance at several concentrations.

The target in assay [9] is Cytochrome P450 3A4 (Homo sapiens) (UniProt P08684). Briefly: qHTS Assay for Inhibitors and Substrates of Cytochrome P450 3A4 (AID 884). Note: potency is the fitted concentration of half-maximal effect; nearly all actives have a fitted effect of over 50% in size. The settings on record: recombinant CYP3A4, Luciferin-PPXE luminescence; series mostly up to 57.1 µM. The essentials: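 20 nM human CYP3A4 with 25 uM Luciferin-PPXE (at KM) in 200 mM KPO4, preincubated 10 min with compound; NADPH regeneration started a 60 min RT reaction. Luciferin detected by luminescence, normalized to 57 uM ketoconazole as full inhibition.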
Chain of Cytochrome P450 3A4 (Homo sapiens) (P08684 whole entry, looked up): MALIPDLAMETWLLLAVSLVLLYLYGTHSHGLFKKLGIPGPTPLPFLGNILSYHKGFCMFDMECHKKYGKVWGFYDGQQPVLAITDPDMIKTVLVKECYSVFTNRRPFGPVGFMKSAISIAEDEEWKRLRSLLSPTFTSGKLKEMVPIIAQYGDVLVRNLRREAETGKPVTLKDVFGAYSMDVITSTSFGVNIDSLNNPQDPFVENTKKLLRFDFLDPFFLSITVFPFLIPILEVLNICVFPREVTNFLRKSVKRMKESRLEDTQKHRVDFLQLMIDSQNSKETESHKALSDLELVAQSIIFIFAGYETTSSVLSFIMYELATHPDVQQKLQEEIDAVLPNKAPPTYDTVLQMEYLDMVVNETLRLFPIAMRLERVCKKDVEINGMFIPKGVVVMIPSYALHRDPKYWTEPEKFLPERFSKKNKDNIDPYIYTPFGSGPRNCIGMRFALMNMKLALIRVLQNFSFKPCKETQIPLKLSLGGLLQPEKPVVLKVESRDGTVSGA

Assay [10] has the same target. In words: qHTS Assay for Activators of Cytochrome P450 3A4 (AID 885). Note: nearly all actives have a fitted effect of over 65% in size. To be noted: recombinant CYP3A4, Luciferin-PPXE luminescence, 60 min; series mostly up to 57.1 µM. In short, it runs like this: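 Human CYP3A4 (20 nM) with Luciferin-PPXE at 25 uM (its KM) in 200 mM KPO4; 10 min compound preincubation, then NADPH regeneration and 60 min reaction at RT. Luciferin read by luminescence; normalized to 57 uM ketoconazole full inhibition.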

The target in assay [11] is Dual specificity protein kinase CLK4 (Homo sapiens) (UniProt Q9HAZ1). Briefly: qHTS Assay for Inhibitors of CDC-like Kinase 4 (ADP-FP Assay) (AID 1795). Note: nearly all actives have a fitted effect of over 60% in size. Note: potency is the fitted concentration of half-maximal effect. The settings on record: Transcreener ADP fluorescence polarization; series mostly up to 50 µM. In short, it runs like this:
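Inhibition of ADP formation by 6.25 nM Clk4 is measured using 1 uM ATP and 100 uM RS repeat peptide over one hour. Produced ADP displaces a fluorescent tracer from antibody, lowering polarization.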

Assay [12] has as its target Ubiquitin carboxyl-terminal hydrolase 1 (Homo sapiens) (UniProt O94782). Briefly: Inhibitors of USP1/UAF1: Pilot qHTS (AID 504865).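 Note: rhodamine fluorescence freed from ubiquitin-rhodamine substrate followed over time; top concentration of the series differs between compounds; % is set by controls: 0 for no effect and ±100 for the full control effect; nearly all actives have a fitted effect of over 35% in size.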 To be noted: purified USP1/UAF1, Ub-rhodamine cleavage fluorescence; series mostly up to 54.9 µM. In short, it runs like this: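 Kinetic fluorescence assay: 1nM USP1/UAF1, 15 min compound preincubation, then 150nM Ub-Rho; 480/540 nm.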
Assay [13] can be described thus: Primary qHTS for small molecule stabilizers of the endoplasmic reticulum resident proteome: Secreted ER Calcium Modulated Protein (SERCaMP) assay (AID 1508630). Note: % is set by controls: 0 for no effect and ±100 for the full control effect. To be noted: SH-SY5Y GLuc-SERCaMP (Gaussia luciferase released on ER calcium loss) secretion, thapsigargin, luminescence; series mostly up to 38.4 µM. In short, it runs like this:
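GLuc-SERCaMP-expressing SH-SY5Y cells, pretreated 16 h with compound, are challenged with thapsigargin to empty ER calcium stores; after 4 h, coelenterazine is added directly to the medium and luminescence is imaged.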

Assay [14] is described as follows: Stat Signaling Pathway (AID 446; active = well fitted curve in either direction with a large enough effect, not every such curve was filed as active). The settings on record: ME-180 SIE beta-lactamase reporter, IL-6 stimulated, 5 h; at 7.69 µM (top of the series) unless noted. The essentials:
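ME-180 cells carrying a SIE-driven beta-lactamase reporter are stimulated with 40 pM IL-6 for 5 h at 37C in the presence of compound. The 460/530 nm FRET substrate ratio is read after 2.5 h at RT. Data are normalised to 300 pM IL-6 and to 125 nM JAK inhibitor controls.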

Assay [15] concerns the target Cytochrome P450 2D6 (Homo sapiens) (UniProt P10635). Briefly: qHTS Assay for Inhibitors and Substrates of Cytochrome P450 2D6 (AID 891). Note: potency is the fitted concentration of half-maximal effect; nearly all actives have a fitted effect of over 60% in size. To be noted: recombinant CYP2D6, luciferin-ME EGE luminescence; series mostly up to 57.1 µM. The essentials: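 Human CYP2D6 (5 nM) with 30 uM Luciferin-ME EGE (at Km) in 100 mM KPO4, compound preincubated 10 min, then NADPH regeneration system for 60 min at room temperature. Luciferin read by luminescence; normalized to 1.43 uM quinidine.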

Assay [16] has as its target Cytochrome P450 2C19 (Homo sapiens) (UniProt P33261). Briefly: qHTS Assay for Inhibitors and Substrates of Cytochrome P450 2C19 (AID 899). Note: potency is the fitted concentration of half-maximal effect; nearly all actives have a fitted effect of over 60% in size. To be noted: recombinant CYP2C19, luciferin-H EGE luminescence; series mostly up to 57.1 µM. In short, it runs like this:
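5nM enzyme + 10uM Luciferin-H EGE (=KM), 50mM KPO4; cpd pin-transferred, 10 min 37C; NADPH regen, 60 min 37C; stopped w/ luciferin detection reagent, 20 min; luminescence. Normalized to 57uM ketoconazole (AC100).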

Assay [17] is described as follows: qHTS Assay for Identification of Small Molecule Agonists for Hypoxia Response Element Signaling Pathway (AID 914; active = well fitted activation curve with a large enough effect in the signal ratio, with a control signal flat, not every such curve was filed as active; the % refers to the signal ratio; note: % of control where 0% means no effect). To be noted: ME-180 (cervical carcinoma) HRE-bla reporter, beta-lactamase ratio, CoCl2, 17 h; activation: active compounds read high. In short, it runs like this:
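Cells were plated overnight, pin-dosed with compound in a titration series, co-stimulated with EC50 CoCl2 and incubated 17 hours at 37 degrees Celsius. CCF4 substrate was then loaded, and AC50 values came from the 460nm/530nm ratio.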

Chain of Ubiquitin carboxyl-terminal hydrolase 1 (Homo sapiens) (O94782 whole entry, looked up): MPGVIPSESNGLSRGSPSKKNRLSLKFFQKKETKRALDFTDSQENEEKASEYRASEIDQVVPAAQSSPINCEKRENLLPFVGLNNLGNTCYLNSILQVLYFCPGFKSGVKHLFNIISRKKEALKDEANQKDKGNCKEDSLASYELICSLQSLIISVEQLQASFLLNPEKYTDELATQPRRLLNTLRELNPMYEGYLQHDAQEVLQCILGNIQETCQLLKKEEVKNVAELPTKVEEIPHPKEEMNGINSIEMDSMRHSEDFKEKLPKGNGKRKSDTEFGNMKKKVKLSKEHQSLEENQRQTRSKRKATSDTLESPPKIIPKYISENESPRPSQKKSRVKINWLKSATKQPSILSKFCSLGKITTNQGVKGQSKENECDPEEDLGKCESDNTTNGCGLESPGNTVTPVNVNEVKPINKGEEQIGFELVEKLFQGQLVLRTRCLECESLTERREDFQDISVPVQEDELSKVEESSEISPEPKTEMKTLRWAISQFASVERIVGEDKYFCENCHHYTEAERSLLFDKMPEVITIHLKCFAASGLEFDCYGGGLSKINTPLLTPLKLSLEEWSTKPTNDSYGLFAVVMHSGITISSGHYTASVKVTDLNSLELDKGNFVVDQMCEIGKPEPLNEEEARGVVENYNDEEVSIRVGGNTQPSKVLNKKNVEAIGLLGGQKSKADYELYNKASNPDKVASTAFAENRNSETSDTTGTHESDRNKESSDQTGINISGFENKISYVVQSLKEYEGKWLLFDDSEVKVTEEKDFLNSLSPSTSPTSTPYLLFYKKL
Chain of 3',5'-cyclic-AMP phosphodiesterase 4B (Homo sapiens) (Q07343 whole entry, looked up): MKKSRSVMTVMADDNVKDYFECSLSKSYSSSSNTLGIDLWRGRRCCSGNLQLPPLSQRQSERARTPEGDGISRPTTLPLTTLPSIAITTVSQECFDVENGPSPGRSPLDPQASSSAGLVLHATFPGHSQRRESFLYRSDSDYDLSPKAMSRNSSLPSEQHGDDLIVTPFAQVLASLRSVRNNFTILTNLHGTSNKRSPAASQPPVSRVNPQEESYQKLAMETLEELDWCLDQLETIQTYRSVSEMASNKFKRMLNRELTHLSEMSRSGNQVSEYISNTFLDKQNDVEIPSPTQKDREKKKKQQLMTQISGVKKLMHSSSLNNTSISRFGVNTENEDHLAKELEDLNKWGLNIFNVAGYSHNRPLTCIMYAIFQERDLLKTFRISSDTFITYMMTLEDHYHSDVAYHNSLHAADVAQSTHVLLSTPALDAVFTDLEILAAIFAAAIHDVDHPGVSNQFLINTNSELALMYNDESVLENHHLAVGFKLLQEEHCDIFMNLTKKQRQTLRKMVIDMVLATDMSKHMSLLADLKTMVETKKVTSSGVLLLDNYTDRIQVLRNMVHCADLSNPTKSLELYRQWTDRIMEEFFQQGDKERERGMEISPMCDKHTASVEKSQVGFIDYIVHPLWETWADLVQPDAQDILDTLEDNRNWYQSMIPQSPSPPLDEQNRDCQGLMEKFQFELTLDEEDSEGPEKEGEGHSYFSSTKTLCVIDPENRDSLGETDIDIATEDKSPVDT
Chain of Dual specificity protein kinase CLK4 (Homo sapiens) (Q9HAZ1 whole entry, looked up): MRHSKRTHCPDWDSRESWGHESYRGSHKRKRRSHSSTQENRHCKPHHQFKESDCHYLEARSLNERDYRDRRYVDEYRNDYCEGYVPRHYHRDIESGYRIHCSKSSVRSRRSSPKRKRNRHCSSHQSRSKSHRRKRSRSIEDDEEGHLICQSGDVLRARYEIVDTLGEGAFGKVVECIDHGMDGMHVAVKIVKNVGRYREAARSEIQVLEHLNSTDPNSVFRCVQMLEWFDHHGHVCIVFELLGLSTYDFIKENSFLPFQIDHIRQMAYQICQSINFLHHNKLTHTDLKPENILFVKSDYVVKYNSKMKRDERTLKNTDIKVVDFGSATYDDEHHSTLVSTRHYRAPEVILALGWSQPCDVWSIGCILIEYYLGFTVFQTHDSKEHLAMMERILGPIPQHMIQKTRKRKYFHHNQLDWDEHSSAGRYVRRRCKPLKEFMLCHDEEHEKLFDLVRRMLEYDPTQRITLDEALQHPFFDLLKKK
Chain of Cytochrome P450 2C19 (Homo sapiens) (P33261 whole entry, looked up): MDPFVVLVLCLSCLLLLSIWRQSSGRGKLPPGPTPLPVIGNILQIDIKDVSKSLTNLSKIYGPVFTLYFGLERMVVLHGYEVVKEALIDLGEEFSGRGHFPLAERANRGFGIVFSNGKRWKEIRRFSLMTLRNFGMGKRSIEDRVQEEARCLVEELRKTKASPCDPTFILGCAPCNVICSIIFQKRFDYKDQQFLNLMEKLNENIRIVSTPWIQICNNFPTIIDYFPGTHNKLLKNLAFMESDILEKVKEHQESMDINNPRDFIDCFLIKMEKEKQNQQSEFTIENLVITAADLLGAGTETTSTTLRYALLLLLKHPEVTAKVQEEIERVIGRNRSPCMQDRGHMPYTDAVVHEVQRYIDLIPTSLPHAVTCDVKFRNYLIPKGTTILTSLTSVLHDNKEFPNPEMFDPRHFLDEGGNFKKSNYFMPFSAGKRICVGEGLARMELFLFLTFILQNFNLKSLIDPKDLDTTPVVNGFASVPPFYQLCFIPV

On to `CN(Cc1ccco1)c1cc(-c2cccnc2)ncn1`, for which the Potency in assay [1] is more than 11.4 µM; in [3] it was 316 nM (active); in assay [5], more than 46 µM; in [6], more than 46 µM; in assay [9], 3.16 µM (active). Further, the activity change, negative = inhibition in assay [2] is 11.4%; in assay [4] it was -0.973%. Moreover, the Potency entry in assay [7], in assay [8], in assay [10], in assay [11] and in assay [12] was “inactive” each time. Also, the result in assay [13] was inactive.

For the molecule `CN(Cc1ccco1)c1ncncc1-c1ccc2c(c1)OCO2`, the Potency in assay [1] is more than 11.4 µM; in [3] it was 200 nM (active); in assay [5], more than 46 µM; in assay [6], more than 46 µM; in assay [9], 1.26 µM (active); in [15], 1.26 µM (active). The Potency in assay [16] was 126 nM (active). For the same molecule, the activity change, negative = inhibition in [2] was 1.93%. In [14], the activity, negative = inhibition is -2.55%. Moreover, the Potency result in [7], in [10], in assay [11] and in assay [12] was “inactive” each time. For the same molecule, the activation in [17] was 4.7%. In assay [13], the outcome was inactive.

On to `CCNc1ncc2nc(-c3cccs3)c(=O)n(-c3ccccc3)c2n1`, for which the Potency in [1] was more than 11.4 µM; in [3], 1580 nM (active); in assay [5] it was more than 9.22 µM; in [6] it was more than 46 µM. For the same molecule, the activity change, negative = inhibition in [2] was -0.879%; in assay [4] it was -3.13%. The Potency entry in [7], in assay [11] and in [12] was “inactive” in each case. Further, the result in [13] was inactive.

Regarding `CN(C)C(=O)c1ccc(-c2ccc3ncnc(N(C)Cc4ccco4)c3c2)cc1`, the Potency in assay [1] is more than 11.4 µM; in assay [5], more than 46 µM; in assay [6], more than 46 µM; in assay [11] it was 7.08 µM (active). The activity change, negative = inhibition in assay [4] is 8.43%. Also, in assay [14], the activity, negative = inhibition is -9.98%. In addition, the Potency result in [7] and in assay [12] was “inactive” throughout. Moreover, in assay [13], the result was inactive.

Regarding `CS(=O)(=O)Nc1cccc(-c2cc(NCc3ccccc3)ncn2)c1`, the Potency in assay [1] is more than 11.4 µM; in assay [3] it was 12600 nM (active); in assay [6] it was more than 46 µM. Moreover, the values for the activity change, negative = inhibition in assay [2] and in assay [4] were -7.54% and 8.48%, respectively. In addition, the activity, negative = inhibition in [14] was -7.25%. Also, the Potency entry in assay [7], in assay [8], in assay [10], in assay [11] and in assay [12] was “inactive” in each case. For the same molecule, in assay [13], the result was inactive.

On to `CN(C)C(=O)c1ccc(-c2ccc3ncnc(NCCN4CCOCC4)c3c2)cc1`, for which the Potency is more than 11.4 µM in assay [1] and more than 46 µM in assay [6]. Also, the results for the activity change, negative = inhibition in assay [2] and in assay [4] were -5.51% and 6.26%, respectively. Further, the activity, negative = inhibition in [14] was -17.4%. Also, the Potency entry in assay [7], in assay [8], in assay [10], in [11] and in assay [12] was “inactive” in each case. Also, the result in [13] was inactive.

`Cc1noc(C)c1-c1nc(N(C)C)c2ccccc2n1`: the Potency in [1] is more than 11.4 µM; in [3], 39.8 nM (active); in assay [5], more than 46 µM; in assay [6], more than 46 µM. In addition, the activity change, negative = inhibition in assay [4] was 3.94%. In assay [14], the activity, negative = inhibition was 4.14%. The Potency entry in [7], in [8], in assay [10], in assay [11] and in assay [12] was “inactive” each time. In assay [13], the outcome was inactive.

Consider `Cc1cnc(CNc2nc(-c3cccc(NS(C)(=O)=O)c3)nc3ccccc23)cn1`, for which the Potency in assay [1] was more than 11.4 µM; in assay [5], more than 46 µM; in assay [6], more than 46 µM. Moreover, the figures for the activity change, negative = inhibition in [2] and in assay [4] were -28.3% and 19.4%, respectively. Besides, the activity, negative = inhibition in assay [14] was -4.54%. Further, the Potency result in [7], in assay [8], in [11] and in assay [12] was “inactive” in each case. For the same molecule, the outcome in [13] was inactive.
